# A549 tox-1 – counter-screen for Nrf2 inhibitors: cytotoxicity in A549 cells | A549 ARE-Fluc cells, CellTiter-Fluor viability, 18-24 h | Potency, µM (series often up to 46 µM), for inactives: at the highest dose activity change, negative = cytotoxicity, usual class: inhibitors | 0.16% of 390,000 active | AID 504648; note: % is set by controls: 0 for no effect and ±100 for the full control effect
#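 Cytotoxicity counterscreen: CellTiter-Fluor fluorescence was measured in A549 ARE_Fluc cells after 18-24 h of compound exposure in a concentration series. The subsequent BugLite luminescent read reports ARE-luciferase activity.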
# Epigenetic derep – epigenetic control regulation, reporter derepression | murine LDR cells, GFP reporter derepression, 30 h | Potency, µM (highest dose often 53.9 µM), inactives show at the highest dose GFP activation, hits mostly activators | 0.2% of 280,000 active | AID 1865; note: % of control where 0% means no effect; nearly all actives have a fitted effect of over 60% in size
#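 Murine LDR cells carrying a silenced, genomically integrated CMV-driven GFP reporter were exposed to compound for 30 hours at 37 C. After PBS washes, GFP-positive cells (20–120 um objects) were counted by laser-scanning microplate cytometry.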
# PINK1 expr mod – PINK1 expression modulation; PINK1 immunofluorescence, high-content cytometry, 24 h; Potency, µM (highest dose often 76.6 µM), inactives show at the top dose activation (PINK1 increase), hits mostly activators; 0.2% of 410,000 active; active = well fitted activation curve with a large enough effect; inconclusive = small, poorly fitted or top-dose-only effect; cell line not stated here; note: % of control where 0% means no effect; nearly all actives have a fitted effect of over 65% in size
#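 A stable cell line was treated with compounds at 5 concentrations for 24 hours, with CCCP as control. PINK1 levels and mitochondrial localization were measured by immunofluorescence with mitochondrial, cell and nuclear markers after fixation, read by laser-scanning cytometry.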
# Nrf2 ARE act – activators of Nrf2 (ARE) signaling; AREc32 ARE-luciferase reporter (MCF7-derived line), luminescence, 24 h; Potency, µM (doses to about 46.1 µM), inactives show at the highest dose activation, most hits filed as activators; 0.31% of 410,000 active; AID 624171; note: % of control where 0% means no effect; nearly all actives have a fitted effect of over 65% in size
#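 Luciferase luminescence (Steady-Glo, 30 min at room temperature) served as the read-out of ARE activation in AREc32 cells treated with compounds for 24 hr at 37 deg C.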
# Nrf2 block – inhibitors of Nrf2 signaling; Potency, µM (doses to about 46 µM), for inactives: at the top dose activity change, negative = inhibition, most hits filed as inhibitors; AID 504444; 2.1% of 360,000 active; A549 ARE-Fluc reporter, luciferase luminescence, 18-24 h; note: % is set by controls: 0 for no effect and ±100 for the full control effect; nearly all actives have a fitted effect of over 60% in size
#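 Quantitative HTS in A549 cells stably bearing an antioxidant response element-firefly luciferase construct. Inhibition of Nrf2-driven transcription was scored by luminescence after 18-24 h of compound exposure at 37 °C.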
# FLuc enzyme inh – firefly luciferase inhibition, Nrf2 hit validation; 4% of 1,400 active; shares compounds with Nrf2 block; purified firefly luciferase, luminescence inhibition; Potency, µM (top dose mostly 57.5 µM), for the others: at the highest dose activity change, negative = inhibition, most hits filed as inhibitors; note: % is set by controls: 0 for no effect and ±100 for the full control effect; nearly all actives have a fitted effect of over 65% in size
# A549 tox-2 – counter-screen for Nrf2 inhibitors: cytotoxicity in A549 ARE cells. AID 720523. Potency, µM (highest dose often 46.1 µM), for the others: top-dose activity change, negative = cytotoxicity, most hits filed as inhibitors. shares compounds with Nrf2 block. A549 ARE-Fluc cells, cytotoxicity counterscreen. 2% of 1,400 active;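 note: cells exposed to compounds for 18 to 24 hours; % is set by controls: 0 for no effect and ±100 for the full control effect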
# Nrf2 ARE inh – reduces Nrf2 ARE reporter signal in A549 cells; A549 ARE-firefly luciferase reporter, luminescence; Potency, µM (doses to about 46.1 µM), inactives show at the top dose activity change, negative = inhibition, hits mostly inhibitors; 74% of 1,400 active; shares compounds with Nrf2 block; note: % is set by controls: 0 for no effect and ±100 for the full control effect; nearly all actives have a fitted effect of over 65% in size
# The depositor's hits bear a star; ? = inconclusive; . = not tested or not shown; [ ] = another dose, or the depositor's remark. Sampled rows, rich in hits. Any-hit rate of the full collection: about 2.4%. Unless noted, calls come from the whole dose curve; as a rule, active = well fitted curve in the direction sought with a large enough effect; inconclusive = small, poorly fitted or top-dose-only effect, or another doubt; inactive = no such curve, though single readings can be large; an effect the other way counts as inactive or inconclusive. Potency is the fitted concentration of half-maximal effect.
SMILES,A549 tox-1,Epigenetic derep,PINK1 expr mod,Nrf2 ARE act,Nrf2 block,FLuc enzyme inh,A549 tox-2,Nrf2 ARE inh
Cc1cccc(NC(=O)Cn2cc(C(=O)C3CCCCC3)c3ccccc32)c1C,-24%,?,0%,0%,5.8µM*,-5%,-19%,5.8µM*
COCCn1c(C)cc(C(=O)COC(=O)c2ccc([N+](=O)[O-])o2)c1C,-4%,4%,2%,?,16%,.,.,.
COc1cccc(C2=NS(=O)(=O)N(C)C(C(=O)Nc3ccccc3SC)=C2)c1,0%,-6%,-1%,9%,27%,.,.,.
O=[N+]([O-])c1ccc(O)c(-c2nc(-c3ccccc3)c(-c3cccs3)[nH]2)c1,.,-1%,?,1%,3.7µM*,-16%,?,21µM*
Cc1ccc(S(=O)(=O)N(CC(=O)O)Cc2cccc(C)c2)cc1,.,10%,.,.,.,.,.,.
Cc1cc(C(=O)COc2cccnc2[N+](=O)[O-])c(C)n1-c1ccccc1F,18%,4%,0%,-1%,?,.,.,.
O=C(c1cccc(S(=O)(=O)N2CCN(c3ccc(F)cc3)CC2)c1)N1CCCC(C(F)(F)F)C1 (configuration not stated),-19%,.,2%,3%,4.6µM*,1%,-8%,5.2µM*
CN(C)CCN1C(=O)c2cccc3cc([N+](=O)[O-])cc(c23)C1=O,8.2µM*,.,-7%,-2%,1.6µM*,1%,?,2.6µM*
CC1(C)CC2CC(C)(CN2S(=O)(=O)c2ccc(C(=O)Nc3cccc(S(=O)(=O)N4CCOCC4)c3)cc2)C1 (configuration not stated),-2%,0%,-1%,0%,2.3µM*,-1%,-4%,2.1µM*
COc1ccc(NC(=O)COc2ccc(N(C)S(=O)(=O)c3ccc(Cl)cc3)cc2)cc1OC,-9%,.,0%,2%,9.2µM*,3%,-11%,6.5µM*
CCCCN(C(=O)c1ccc(N2CCCC2=O)cc1)c1c(N)n(Cc2ccccc2)c(=O)[nH]c1=O,-9%,.,3%,0%,5.8µM*,0%,-10%,3.7µM*
COc1cccc(-c2cc3c(c(OC)c2)OCCN(S(=O)(=O)c2ccccc2OC(F)(F)F)C3)n1,.,.,0%,.,.,.,.,.
COC(=O)c1nnc(N[C@@H](Cc2c[nH]c3ccccc23)C(=O)OC)nc1C(=O)OC,.,-1%,.,.,.,.,.,.
CCCc1sc(N/N=C/c2ccccn2)nc1-c1ccc(Br)cc1,?,8%,?,0%,2.9µM*,-29%,-29%,5.8µM*
COc1cc(OC)cc(-c2cc3nc(C)c(CCC(=O)Nc4ccc(F)c(Cl)c4)c(C)n3n2)c1,-1%,9%,3%,-5%,2.1µM*,?,-5%,5.8µM*
O=C(CCCc1nc(-c2ccc(Cl)cc2)no1)NC1CCCC1,-17%,.,0%,-1%,4.1µM*,2%,-4%,5.2µM*
COc1cccc(NC(=O)c2ccc(-c3nc(COc4ccc(C)cc4)c(C)o3)cc2)c1,-1%,1%,-1%,3%,5.2µM*,-12%,-12%,?

# Screening data as filed in PubChem.
